Test results from PubChem BioAssay (NCI).
About 79,000 compounds went through this panel and 15% of them were active in at least one assay; those are over-represented in the sample as a whole. Active and inactive are the calls of the source. Rule as the data show it: active = growth inhibition above about 70%; inactive = the rest.

Experiment: NCI Yeast Anticancer Drug Screen. Data for the mlh1 strain (AID 171);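 also: 0% = growth of vehicle-treated control cultures of the same strain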
Conditions: S. cerevisiae mlh1 strain growth inhibition, stronger effect = higher value
Experimental: Growth inhibition of yeast strains with defined genetic alterations is measured as a screen for potential anti-cancer activity. Selected strains with alterations in DNA damage repair or cell cycle control were exposed to compounds and growth inhibition was measured relative to vehicle treated controls. The strain used in this assay is mlh1

Measured: growth inhibition

O=c1ccc2ccccc2c2ccccc12
inactive: at 1.2 µM 15% | at 3.7 µM 55%
active: at 11.0 µM 83% | at 33.0 µM 99% | at 100.0 µM 99%

CCCCCCOC(=O)NCCOC(=O)Nc1ccccc1
inactive: at 1.2 µM -1% | at 3.7 µM -1% | at 11.0 µM 2% | at 33.0 µM 4% | at 100.0 µM 6%

CC(C)CCCC(C)C1CCC2C3CCC4=CC(=O)/C(=C\O)CC4(C)C3CCC12C (stereo not given)
inactive: at 1.2 µM -1% | at 3.7 µM -2% | at 11.0 µM -3% | at 33.0 µM -2% | at 100.0 µM 15%

COc1ccc(/C=C/C(=O)c2ccccc2)cc1OC
inactive: at 1.2 µM 20% | at 3.7 µM 19% | at 11.0 µM 17% | at 33.0 µM 67%
active: at 100.0 µM 95%

CN(C)CCNc1ccc2ncnc3c2c1C(=O)c1ccccc1-3
inactive: at 1.2 µM 10% | at 3.7 µM 14% | at 11.0 µM 28% | at 33.0 µM 41% | at 100.0 µM 46%

CCC(=O)c1cc(C(=O)C(=S)SC)cc(C(=O)C(=S)SC)c1
inactive: at 1.2 µM 0% | at 3.7 µM 40%
active: at 11.0 µM 98% | at 33.0 µM 96% | at 100.0 µM 93%

Clc1ccc2c(c1)N(CCCN1CCCC13CCCCC3)c1ccccc1S2
inactive: at 1.2 µM 0% | at 3.7 µM 2% | at 11.0 µM -4% | at 33.0 µM -15% | at 100.0 µM 8%

CN(C)N=Nc1ccccc1C(=O)NC#N
active: at 11.0 µM 93% | at 33.0 µM 99% | at 100.0 µM 98%
inactive: at 1.2 µM 1% | at 3.7 µM 4%
